This is an account of results in ChEMBL document CHEMBL3988442, “University of Dundee, Small-Polar-MMV Screening Library” (2021).

The assay deals with T1, Tyrosyl-tRNA synthetase, putative (Trypanosoma cruzi (strain CL Brener)) (UniProt Q4DSP6).
T1 sequence (whole entry): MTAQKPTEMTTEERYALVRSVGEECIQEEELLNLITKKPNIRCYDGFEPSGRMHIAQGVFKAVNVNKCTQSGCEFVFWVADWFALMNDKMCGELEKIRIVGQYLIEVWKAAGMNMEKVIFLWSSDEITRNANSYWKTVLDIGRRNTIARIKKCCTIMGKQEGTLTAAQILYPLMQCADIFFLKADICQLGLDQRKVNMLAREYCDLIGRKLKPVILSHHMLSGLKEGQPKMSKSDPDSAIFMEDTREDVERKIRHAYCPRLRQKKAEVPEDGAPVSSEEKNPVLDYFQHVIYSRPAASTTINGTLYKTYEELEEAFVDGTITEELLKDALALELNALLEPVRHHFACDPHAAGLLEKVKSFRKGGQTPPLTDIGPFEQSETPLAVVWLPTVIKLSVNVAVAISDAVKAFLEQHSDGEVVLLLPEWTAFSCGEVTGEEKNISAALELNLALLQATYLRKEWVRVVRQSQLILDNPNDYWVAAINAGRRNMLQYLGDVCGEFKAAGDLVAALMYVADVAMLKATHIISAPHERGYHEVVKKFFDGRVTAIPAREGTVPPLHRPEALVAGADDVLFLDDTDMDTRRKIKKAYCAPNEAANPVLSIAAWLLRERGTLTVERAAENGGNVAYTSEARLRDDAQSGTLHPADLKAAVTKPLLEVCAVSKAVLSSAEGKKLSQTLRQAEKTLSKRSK
Put plainly: Trypanosoma cruzi tyrosyl tRNA synthetase (TcYRS) _High Tyrosine SOP. Type of assay: functional. The arrangement: scale not given: in the data most compounds retested in dose-response had high values. The following applies: 30 µM.
For `Cc1nonc1CC(=O)N1C[C@@H]2CC[C@H](C1)N(Cc1ccccc1)C2=O`, the Percent Effect was 0.529%.
To `CCOCC(O)CN1CCN(C(=O)CC(C)C)CC1` (stereo not given) belongs 2.46%; to `Cc1cnc(C(=O)N2CCCN(Cc3csc(C)n3)CC2)cn1`, 5.21%.
To `CN1CCCC1CNC(=O)c1nnn(-c2ccc(F)cc2)c1C1CC1` (stereo not given) belongs 4.95%; to `CN(Cc1cn2c(n1)CN(C(=O)CC1CC1)CC2)Cc1ccco1`, 5.32%; to `Cc1cccc(Cn2ccc(NS(C)(=O)=O)n2)c1`, 6.45%.
Consider `COc1cccc(COCC(=O)N2CCCC(N3CCCC3)CC2)c1` (stereo not given), for which the Percent Effect amounted to 14.2%.
Take `OCCOCCN1CCCC1c1nc2cc(F)ccc2[nH]1` (stereo not given): the Percent Effect stood at 11.5%.
To `Cc1cnn(CC(C)NCc2nc(-c3cccnc3)no2)c1` (stereo not given) belongs 7.37%.
In the case of `Cc1cc(C(=O)NCc2ccnc(N(C)C)c2)c(C)o1`, the Percent Effect amounted to 4.85%.
As for `O=C(NCCn1ccnc1)c1cccc(F)c1`, the figure is 5.42%; as for `COc1ccccc1S(=O)(=O)Nc1ccc2c(C(=O)O)c[nH]c2c1`, 0%.
For `O=C(Cc1cccc(Cl)c1)N[C@@H]1CCNC[C@H]1O`, the Percent Effect came out at 5.38%.
`CC(=O)N(C)c1nc(CN2CCOC(Cn3cccn3)C2)cs1` (stereo not given): the Percent Effect turned out to be 4.76%.
As for `N#CC1(C(=O)N2CCN(Cc3ccon3)CC2)CCC1`, the figure is 0.493%.
Turning to `COc1ccc(CN2CCCC(Nc3cccc(F)c3)C2)cc1O` (stereo not given), the Percent Effect was found to be 2.15%.
As for `Cc1cccc(-n2cc(C(=O)N3CCn4c(C)nnc4C3)nn2)c1`, the figure is 3.12%; as for `COc1ccnc(N2CCN(C(=O)c3csc(C4CC4)n3)CC2)n1`, 0%; as for `CCNC(=O)[C@@H]1C[C@H](NC(=O)c2cncnc2C)CN1CCCSC`, 4.17%.
Turning to `CCc1nc(CN2CCN(c3ncnc4cc(F)ccc34)CC2)no1`, the Percent Effect is -3.23%.
